Measured values reported in PubChem BioAssay (EPA / NIEHS).
Records with an inconclusive call do not appear. Calls of active or inactive are those of the source. Rule for the calls: active = hit-call score of the fitted dose curve at least 0.9, where 1 is the maximum; inconclusive = response in the unintended direction; inactive = score below 0.9.

Key:
[1] = biological target: Cellular tumor antigen p53 (Homo sapiens) (UniProt P04637); assay: TOX21_p53_BLA_p2_ratio: Tox21 HCT-116 p53 Agonism Beta-lactamase Assay, Ratio, Phase 2 (AID 2283592)
Procedure, shortened: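 In this cell-based reporter format, HCT116 cells were dosed with chemicals delivered from DMSO by 217-fold dilution and incubated 16 h at 37C. Emission at 460 and 530 nm after 2 h CCF4-AM loading provided the ratio, fitted upward versus DMSO.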

[2] = biological target: Cellular tumor antigen p53 (Homo sapiens) (UniProt P04637); assay: TOX21_p53_BLA_p3_ratio: Tox21 HCT-116 p53 Agonism Beta-lactamase Assay, Ratio, Phase 3 (AID 2283596)
Procedure, shortened: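 HCT116 p53-bla cells (4000/well) given compound in DMSO (217-fold dilution) after 5 h, incubated 16 h at 37C. CCF4-AM substrate 2 h at room temperature; 460/530 nm emission ratio, gain fitted against DMSO.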

[3] = TOX21_p53_BLA_p5_viability: Viability Assessment in the Tox21 HCT-116 p53 Agonism Beta-lactamase Assay, Phase 5 (AID 2283600)
Procedure, shortened: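 Compounds, pinned from DMSO at 217-fold dilution, were left on the cells for 16 h. The viability endpoint was ATP content measured by CellTiter-Glo luminescence, where falling signal reflects cytotoxicity.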

[4] = biological target: Cellular tumor antigen p53 (Homo sapiens) (UniProt P04637); assay: TOX21_p53_BLA_p4_ratio: Tox21 HCT-116 p53 Agonism Beta-lactamase Assay, Ratio, Phase 4 (AID 2283601)
Procedure, shortened: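 HCT116 cells carrying an inducible beta-lactamase reporter were plated at 4000 cells/well, rested 5 h, then exposed to compounds in DMSO (217-fold dilution) for 16 h at 37C. CCF4-AM substrate was loaded 2 h at room temperature; 460/530 nm emission ratio scored gain-of-signal versus DMSO.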

[5] = biological target: Cellular tumor antigen p53 (Homo sapiens) (UniProt P04637); assay: TOX21_p53_BLA_p5_ratio: Tox21 HCT-116 p53 Agonism Beta-lactamase Assay, Ratio, Phase 5 (AID 2283599)
Procedure, shortened: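 HCT-116 cells carrying a p53-inducible beta-lactamase reporter were seeded at 4000 cells/well and dosed after 5 h with compound in DMSO (217-fold dilution). After 16 h at 37C, CCF4-AM substrate was added for 2 h, and the 460/530 nm emission ratio was scored as gain-of-signal versus DMSO.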

[6] = biological target: Thyroid hormone receptor alpha (Rattus norvegicus) + Thyroid hormone receptor beta (Rattus norvegicus) (UniProt P18113+P63059); assay: TOX21_TR_LUC_GH3_Antagonist_Followup: Tox21 GH3 Thyroid Hormone Receptor Antagonism Luciferase Follow-Up Assay (AID 2283942)
Procedure, shortened: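 Rat pituitary GH3 cells with a TRα/TRβ-driven luciferase reporter, 5 h attachment, then 15 concentrations (92 uM to 5nM final) plus 1.0 nM T3 agonist, 24 h at 37C/5% CO2. ONE-Glo luminescence; signal change fitted against DMSO baseline.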

[7] = biological target: THRA (gene 7067) (UniProt P10827); assay: TOX21_TRA_COA_Antagonist_Followup_ratio: Tox21 Thyroid Hormone Receptor alpha Antagonism through Coactivator Recruitment Follow-Up Assay, Ratio (AID 2283953)
Procedure, shortened: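 520:495 nm emission ratio (excitation 340 nm) reports fluorescein-SRC-2 peptide recruitment to GST-TRα LBD by TR-FRET with Tb anti-GST antibody. Values were normalized to DMSO (0%) and T3 control wells (100%); loss of signal indicated antagonism.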

[8] = biological target: THRB (gene 7068) (UniProt P10828); assay: TOX21_TRB_BLA_Antagonist_Followup_ratio: Tox21 Thyroid Hormone Receptor beta Antagonism Beta-lactamase (BLA) Follow-Up Assay, Ratio (AID 2283958)
Procedure, shortened: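 HEK293T cells with a GAL4-TRb LBD fusion and UAS-bla reporter, 3,000 cells/well in phenol red-free DMEM with 2% charcoal-stripped FBS. Exposed 18 h at 37C to 11 concentrations in triplicate; CCF4 460:530 nm ratio after 2 h, DMSO-referenced.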

[9] = biological target: THRB (gene 7068) (UniProt P10828); assay: TOX21_TRB_COA_Antagonist_Followup_ratio: Tox21 Thyroid Hormone Receptor beta Antagonism through Coactivator Recruitment Follow-Up Assay, Ratio (AID 2283967)
Procedure, shortened: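 Cell-free TR-FRET coactivator recruitment with GST-tagged TRβ LBD (5.0 nM) and fluorescein-labeled SRC-2 peptide (200 nM) detected by terbium anti-GST antibody (2 nM). The 520:495 nm emission ratio was normalized to DMSO (0%) and T3 (100%).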

Measured: AC50

Chain of Cellular tumor antigen p53 (Homo sapiens) (P04637 whole entry, looked up): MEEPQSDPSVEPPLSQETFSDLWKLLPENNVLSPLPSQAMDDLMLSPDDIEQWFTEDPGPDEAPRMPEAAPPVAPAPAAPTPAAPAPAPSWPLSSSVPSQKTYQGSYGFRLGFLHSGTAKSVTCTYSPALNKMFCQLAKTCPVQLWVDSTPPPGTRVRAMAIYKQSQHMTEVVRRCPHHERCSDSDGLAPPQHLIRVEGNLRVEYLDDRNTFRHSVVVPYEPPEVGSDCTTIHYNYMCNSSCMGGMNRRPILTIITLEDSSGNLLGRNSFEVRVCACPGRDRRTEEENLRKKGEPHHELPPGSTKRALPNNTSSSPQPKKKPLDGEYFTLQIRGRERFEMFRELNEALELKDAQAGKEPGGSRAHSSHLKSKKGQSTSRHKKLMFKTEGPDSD
Chain of THRB (gene 7068) (P10828 whole entry, looked up, the tested form may be a part): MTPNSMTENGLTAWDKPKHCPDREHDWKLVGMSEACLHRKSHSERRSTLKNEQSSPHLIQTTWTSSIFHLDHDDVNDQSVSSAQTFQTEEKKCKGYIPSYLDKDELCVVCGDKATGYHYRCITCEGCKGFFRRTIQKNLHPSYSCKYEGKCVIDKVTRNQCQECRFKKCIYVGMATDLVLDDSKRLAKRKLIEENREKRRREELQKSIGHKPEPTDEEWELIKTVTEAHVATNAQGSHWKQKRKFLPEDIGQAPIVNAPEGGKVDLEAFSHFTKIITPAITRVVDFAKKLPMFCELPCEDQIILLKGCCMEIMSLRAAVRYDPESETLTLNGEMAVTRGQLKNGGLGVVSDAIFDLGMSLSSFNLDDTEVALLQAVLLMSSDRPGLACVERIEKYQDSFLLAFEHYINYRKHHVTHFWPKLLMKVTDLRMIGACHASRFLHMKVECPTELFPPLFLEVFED
Chain of THRA (gene 7067) (P10827 whole entry, looked up, the tested form may be a part): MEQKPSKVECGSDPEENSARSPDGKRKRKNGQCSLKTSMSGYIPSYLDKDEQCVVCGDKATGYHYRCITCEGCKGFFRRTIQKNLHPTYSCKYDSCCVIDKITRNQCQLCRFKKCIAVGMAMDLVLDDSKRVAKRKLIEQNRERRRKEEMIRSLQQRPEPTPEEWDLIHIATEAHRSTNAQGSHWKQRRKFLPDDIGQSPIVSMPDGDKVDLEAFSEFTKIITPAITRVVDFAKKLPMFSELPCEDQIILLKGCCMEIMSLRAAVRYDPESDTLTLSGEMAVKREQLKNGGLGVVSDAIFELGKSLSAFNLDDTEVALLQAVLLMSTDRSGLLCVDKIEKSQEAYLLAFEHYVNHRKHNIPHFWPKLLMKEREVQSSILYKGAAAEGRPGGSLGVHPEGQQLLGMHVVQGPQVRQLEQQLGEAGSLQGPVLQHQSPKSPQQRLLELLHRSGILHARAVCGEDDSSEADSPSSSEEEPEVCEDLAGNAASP

C[C@@H](N)C(=O)O
inactive: [1] | [2] | [3] | [4]

COc1ccc(CN(CCN(C)C)c2ncccn2)cc1
inactive: [1] | [2] | [4]

CC[C@]12CCCN3CCc4c(n(c5ccccc45)C(=O)C1)[C@@H]32
active: [1] 3.57 µM | [2] 4.33 µM | [5] 5.58 µM | [4] 3.51 µM

CC(=O)Oc1cc(C(C)C)c(OCCN(C)C)cc1C
inactive: [1] | [2] | [4]

C=CCc1ccccc1OCC(O)CNC(C)C (centres undefined)
inactive: [1] | [2] | [4]

CC(C)N=C=NC(C)C
inactive: [1] | [2] | [3] | [4]

COc1cc(C(=O)NCCCCCC(=O)O)cc(OC)c1OC
inactive: [1] | [2] | [5] | [4]

CC(CN(C)C)CN1c2ccccc2S(=O)(=O)c2ccccc21 (centres undefined)
inactive: [1] | [2] | [5] | [4]

CCCOc1ccc2nc(NC(=O)OC)[nH]c2c1
inactive: [1] | [5] | [4]
active: [2] 0.24 µM

COc1cc(Nc2c(C#N)cnc3cc(OCCCN4CCN(C)CC4)c(OC)cc23)c(Cl)cc1Cl
inactive: [1]
active: [2] 17.8 µM | [5] 10.9 µM | [4] 7.74 µM

Cc1cc(O)ccc1O
inactive: [1] | [2] | [3] | [4]

O=C1OC(OC(=O)c2cccnc2Nc2cccc(C(F)(F)F)c2)c2ccccc21 (centres undefined)
not listed: [5]
inactive: all other assays above
